Consider 15 targets from the supplement of paper PMC10849652.

Common to all, as to assay: log2 fold change, soluble protein after heating vs DMSO (PISA); higher = thermal stabilisation; K562 lysate, 10 uM; active = over 0.2 and 3.5 SD of the protein, either way, in both replicates (recomputed)
Compound in one experiment: CN1CC[C@H](c2c(O)cc(O)c3c(=O)cc(-c4ccccc4Cl)oc23)[C@H](O)C1 [alvocidib]
An outline of the steps: (§1)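 Dounce homogenisation of K562 pellets in PBS pH 7.4 with 1 mM MgCl2 produced a crude extract, used at 1 mg/mL protein. Exposure to 10 μM compound lasted 30 min, and aliquots were then heated for 3 min across 48°C-58°C, pooled and brought to 0.5% NP-40 at 4°C. The supernatant after 21,000xg for 90 min was quantified by TMTpro 16plex LC-MS/MS with channel sums equalised. Duplicate values are given as log-two fold change in thermal stability relative to solvent controls.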

Compound in another experiment: CN1CCc2c(c3ccccc3n2Cc2ccc(C(=O)NO)cc2)C1 [Tubastatin A]
In short, it runs like this: as §1

Compound in experiment [1]: CNC(=O)C1=CC=CC=C1NC2=NC(=NC=C2Cl)NC3=C(C=C(C=C3)N4CCOCC4)OC
In short, it runs like this: as §1

Compound in a further experiment: CNC(=O)c1ccc(Nc2ncc(C(F)(F)F)c(NCc3nccnc3N(C)S(C)(=O)=O)n2)cc1 [defactinib]
An outline of the steps:
as §1

Compound in experiment [2]: CNc1nc(-c2ccc3c(N)n[nH]c3c2)cc(N2C[C@@H](C(=O)NC3CCCCC3)CC[C@H]2C)n1
In short, it runs like this:
as §1

Compound in another experiment: COC(=O)N[C@@H](C)CNc1nccc(-c2cn(C(C)C)nc2-c2cc(Cl)cc(NS(C)(=O)=O)c2F)n1 [encorafenib]
In short, it runs like this:
as §1

Compound in experiment [3]: COC(=O)[C@H](CCSC)NC(=O)C1=C(C=C(C=C1)NC[C@H](CS)N)C2=CC=CC=C2
In short, it runs like this: as §1

Compound in the next experiment: COc1cc(Nc2ncc3c(n2)-c2ccc(Cl)cc2C(c2c(F)cccc2OC)=NC3)ccc1C(=O)O [alisertib]
An outline of the steps:
as §1

Compound in experiment [4]: COc1cc2nc(-c3cc(F)ccc3O)nc(N[C@@H]3CNC[C@H]3C(C)(C)O)c2cc1OC
In short, it runs like this:
as §1

Compound in another experiment: COc1cc2ncnc(Nc3ccc(F)c(Cl)c3)c2cc1OCCCN1CCOCC1 [gefitinib]
In short, it runs like this: as §1

Targets with a hit are over-represented here; the source holds about 8,800 in all. About 0.5% of all pairs of compound and target were hits. Values without a mark were called inactive.

Chain of UniProt Q99708 (Q99708 whole entry, looked up): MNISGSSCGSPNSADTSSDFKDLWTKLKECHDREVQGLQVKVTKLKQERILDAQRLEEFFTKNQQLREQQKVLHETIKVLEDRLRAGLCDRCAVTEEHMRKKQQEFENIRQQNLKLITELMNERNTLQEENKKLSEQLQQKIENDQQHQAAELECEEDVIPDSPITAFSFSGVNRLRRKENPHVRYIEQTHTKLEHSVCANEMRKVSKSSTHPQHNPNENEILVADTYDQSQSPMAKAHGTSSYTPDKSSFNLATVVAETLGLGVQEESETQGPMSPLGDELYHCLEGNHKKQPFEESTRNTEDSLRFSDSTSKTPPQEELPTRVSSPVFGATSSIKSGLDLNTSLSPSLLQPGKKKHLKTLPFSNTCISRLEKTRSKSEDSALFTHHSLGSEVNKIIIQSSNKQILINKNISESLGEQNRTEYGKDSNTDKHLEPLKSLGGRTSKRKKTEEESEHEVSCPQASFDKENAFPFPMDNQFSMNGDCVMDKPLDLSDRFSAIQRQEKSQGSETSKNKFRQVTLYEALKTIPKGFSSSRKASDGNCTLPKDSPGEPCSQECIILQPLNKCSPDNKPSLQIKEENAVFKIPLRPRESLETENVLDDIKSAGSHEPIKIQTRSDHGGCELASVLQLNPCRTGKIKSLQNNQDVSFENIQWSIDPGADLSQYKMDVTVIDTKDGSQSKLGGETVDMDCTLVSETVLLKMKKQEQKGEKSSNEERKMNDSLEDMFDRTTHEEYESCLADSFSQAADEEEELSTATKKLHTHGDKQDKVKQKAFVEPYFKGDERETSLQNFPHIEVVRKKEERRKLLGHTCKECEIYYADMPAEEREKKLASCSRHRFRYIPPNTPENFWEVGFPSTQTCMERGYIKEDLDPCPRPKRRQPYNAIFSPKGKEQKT
Chain of UniProt Q86X10 (Q86X10 whole entry, looked up): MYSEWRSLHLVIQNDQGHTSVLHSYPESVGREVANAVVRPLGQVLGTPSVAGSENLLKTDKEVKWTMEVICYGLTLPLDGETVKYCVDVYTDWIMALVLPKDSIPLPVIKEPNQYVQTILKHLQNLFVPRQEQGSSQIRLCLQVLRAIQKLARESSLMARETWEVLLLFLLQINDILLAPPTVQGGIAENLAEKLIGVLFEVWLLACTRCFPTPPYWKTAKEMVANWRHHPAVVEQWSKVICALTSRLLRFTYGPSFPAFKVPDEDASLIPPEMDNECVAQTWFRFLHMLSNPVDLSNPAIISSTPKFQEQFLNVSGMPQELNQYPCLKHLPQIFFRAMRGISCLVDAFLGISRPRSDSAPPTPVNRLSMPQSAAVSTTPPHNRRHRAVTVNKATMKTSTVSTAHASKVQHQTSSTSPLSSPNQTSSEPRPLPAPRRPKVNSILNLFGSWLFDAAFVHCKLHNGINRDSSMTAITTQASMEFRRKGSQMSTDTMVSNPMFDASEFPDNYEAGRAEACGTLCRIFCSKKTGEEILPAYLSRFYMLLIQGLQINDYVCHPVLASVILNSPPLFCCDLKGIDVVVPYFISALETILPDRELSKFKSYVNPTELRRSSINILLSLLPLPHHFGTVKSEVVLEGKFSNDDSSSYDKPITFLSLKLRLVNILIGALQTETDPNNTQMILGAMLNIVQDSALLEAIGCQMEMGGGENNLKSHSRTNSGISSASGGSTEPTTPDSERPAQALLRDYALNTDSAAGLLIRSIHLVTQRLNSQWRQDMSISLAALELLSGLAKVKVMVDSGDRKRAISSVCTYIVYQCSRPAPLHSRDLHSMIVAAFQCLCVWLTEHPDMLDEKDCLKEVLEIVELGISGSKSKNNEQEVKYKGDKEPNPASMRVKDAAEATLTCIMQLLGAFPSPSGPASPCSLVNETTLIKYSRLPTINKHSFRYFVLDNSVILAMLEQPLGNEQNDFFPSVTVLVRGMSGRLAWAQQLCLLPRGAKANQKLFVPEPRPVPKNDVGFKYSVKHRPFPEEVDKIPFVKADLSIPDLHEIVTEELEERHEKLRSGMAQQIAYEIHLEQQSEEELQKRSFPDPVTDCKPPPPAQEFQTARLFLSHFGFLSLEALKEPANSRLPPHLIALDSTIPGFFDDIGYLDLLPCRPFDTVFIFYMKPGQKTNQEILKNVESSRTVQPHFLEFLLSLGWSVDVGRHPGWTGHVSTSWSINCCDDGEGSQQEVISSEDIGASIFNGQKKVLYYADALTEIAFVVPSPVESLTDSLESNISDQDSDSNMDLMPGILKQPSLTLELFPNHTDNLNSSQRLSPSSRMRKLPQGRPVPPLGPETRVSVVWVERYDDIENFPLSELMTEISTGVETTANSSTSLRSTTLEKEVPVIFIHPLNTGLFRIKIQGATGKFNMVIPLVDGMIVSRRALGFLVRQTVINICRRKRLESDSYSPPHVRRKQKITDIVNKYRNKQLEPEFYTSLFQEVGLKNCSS
Chain of UniProt P54136 (P54136 whole entry, looked up): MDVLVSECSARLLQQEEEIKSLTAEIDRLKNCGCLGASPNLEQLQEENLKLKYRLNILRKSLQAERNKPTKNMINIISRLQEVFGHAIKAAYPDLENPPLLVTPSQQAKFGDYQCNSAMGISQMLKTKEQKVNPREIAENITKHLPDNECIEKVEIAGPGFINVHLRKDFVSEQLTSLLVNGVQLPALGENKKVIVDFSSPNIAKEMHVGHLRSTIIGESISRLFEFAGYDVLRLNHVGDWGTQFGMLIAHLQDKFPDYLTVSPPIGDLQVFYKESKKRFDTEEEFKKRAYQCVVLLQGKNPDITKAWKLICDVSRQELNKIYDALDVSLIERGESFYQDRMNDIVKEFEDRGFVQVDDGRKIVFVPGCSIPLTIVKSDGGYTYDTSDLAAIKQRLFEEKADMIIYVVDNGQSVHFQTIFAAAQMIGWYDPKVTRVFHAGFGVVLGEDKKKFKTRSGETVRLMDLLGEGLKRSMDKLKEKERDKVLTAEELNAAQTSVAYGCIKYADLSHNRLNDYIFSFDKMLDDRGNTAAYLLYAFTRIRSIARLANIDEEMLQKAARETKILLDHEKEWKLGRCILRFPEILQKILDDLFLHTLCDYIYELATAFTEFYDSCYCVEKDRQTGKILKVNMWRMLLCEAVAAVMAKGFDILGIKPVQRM
Chain of UniProt P51159 (P51159 whole entry, looked up): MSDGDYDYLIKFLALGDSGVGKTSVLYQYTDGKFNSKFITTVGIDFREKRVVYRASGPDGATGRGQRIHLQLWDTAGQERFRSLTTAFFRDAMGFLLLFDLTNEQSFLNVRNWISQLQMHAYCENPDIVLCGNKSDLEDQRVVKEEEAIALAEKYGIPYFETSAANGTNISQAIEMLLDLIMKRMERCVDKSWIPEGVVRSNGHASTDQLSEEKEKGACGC
Chain of UniProt O15541 (O15541 whole entry, looked up): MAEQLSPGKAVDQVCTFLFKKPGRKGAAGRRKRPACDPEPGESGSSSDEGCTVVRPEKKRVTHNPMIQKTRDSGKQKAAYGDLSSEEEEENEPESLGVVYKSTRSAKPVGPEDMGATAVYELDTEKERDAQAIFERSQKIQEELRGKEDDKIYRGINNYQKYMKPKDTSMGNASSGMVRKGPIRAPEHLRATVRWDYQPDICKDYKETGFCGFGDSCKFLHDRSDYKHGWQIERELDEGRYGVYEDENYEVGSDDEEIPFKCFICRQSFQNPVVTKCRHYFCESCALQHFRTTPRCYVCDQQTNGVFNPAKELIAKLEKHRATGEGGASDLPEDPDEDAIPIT
Chain of UniProt O60518 (O60518 whole entry, looked up): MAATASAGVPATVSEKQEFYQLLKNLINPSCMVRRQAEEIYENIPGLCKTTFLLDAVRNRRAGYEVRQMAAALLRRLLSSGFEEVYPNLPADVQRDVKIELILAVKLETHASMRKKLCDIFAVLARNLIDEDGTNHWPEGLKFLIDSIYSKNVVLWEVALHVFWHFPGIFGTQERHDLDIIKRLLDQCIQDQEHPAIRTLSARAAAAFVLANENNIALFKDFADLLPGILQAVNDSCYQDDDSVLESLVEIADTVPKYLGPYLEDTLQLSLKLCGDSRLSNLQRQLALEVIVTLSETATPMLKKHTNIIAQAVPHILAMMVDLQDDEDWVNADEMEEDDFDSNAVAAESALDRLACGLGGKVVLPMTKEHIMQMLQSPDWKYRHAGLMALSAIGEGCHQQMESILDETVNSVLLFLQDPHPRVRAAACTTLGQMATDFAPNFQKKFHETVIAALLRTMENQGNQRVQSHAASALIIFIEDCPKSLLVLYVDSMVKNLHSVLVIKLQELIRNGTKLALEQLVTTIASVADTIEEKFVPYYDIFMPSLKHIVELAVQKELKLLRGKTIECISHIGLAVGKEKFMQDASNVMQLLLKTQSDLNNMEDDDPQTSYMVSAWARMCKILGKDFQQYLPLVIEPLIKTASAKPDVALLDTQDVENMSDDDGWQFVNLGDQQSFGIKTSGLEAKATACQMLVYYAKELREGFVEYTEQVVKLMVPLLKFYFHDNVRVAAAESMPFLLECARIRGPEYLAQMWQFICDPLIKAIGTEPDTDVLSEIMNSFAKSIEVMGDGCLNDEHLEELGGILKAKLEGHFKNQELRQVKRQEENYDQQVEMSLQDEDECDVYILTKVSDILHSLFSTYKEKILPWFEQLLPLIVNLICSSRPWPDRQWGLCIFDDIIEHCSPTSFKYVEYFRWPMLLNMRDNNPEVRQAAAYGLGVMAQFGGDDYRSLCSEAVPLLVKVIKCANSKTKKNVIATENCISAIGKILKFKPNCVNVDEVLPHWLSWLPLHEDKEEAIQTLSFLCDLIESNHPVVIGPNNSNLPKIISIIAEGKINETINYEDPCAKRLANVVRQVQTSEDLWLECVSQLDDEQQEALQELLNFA
Chain of UniProt Q8IZV5 (Q8IZV5 whole entry, looked up): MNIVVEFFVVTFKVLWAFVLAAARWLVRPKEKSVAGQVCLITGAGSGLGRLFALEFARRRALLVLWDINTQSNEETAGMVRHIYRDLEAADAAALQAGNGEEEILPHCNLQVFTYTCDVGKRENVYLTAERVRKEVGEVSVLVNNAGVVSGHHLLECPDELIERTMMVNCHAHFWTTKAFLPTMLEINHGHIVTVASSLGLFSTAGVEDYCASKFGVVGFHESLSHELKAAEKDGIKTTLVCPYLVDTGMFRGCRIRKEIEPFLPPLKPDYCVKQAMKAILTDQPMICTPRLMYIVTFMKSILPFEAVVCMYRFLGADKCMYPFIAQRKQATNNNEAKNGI

For RNF113A (UniProt O15541), the log2 fold change was -0.062 in the experiment with alvocidib; 0.05 in the experiment with Tubastatin A; 0.014 in [1]; -0.013 with defactinib; 0.022 in [2]; -0.019 in the experiment with encorafenib. Besides, the log2 fold change is -0.017 in experiment [3], -0.015 with alisertib, 0.015 in [4] and 0.004 with gefitinib.
With QRSL1 (UniProt Q9H0R6), the log2 fold change was -0.028 in the experiment with alvocidib; -0.021 with Tubastatin A; -0.012 in [1]; -0.068 with defactinib; -0.051 in experiment [2]; -0.015 in the experiment with encorafenib. Further, the log2 fold change in experiment [3] is -0.005; with alisertib, 0.014; in experiment [4], 0.014; in the experiment with gefitinib, -0.045.
For the target SASS6 (UniProt Q6UVJ0), the log2 fold change is 0.051 in the experiment with alvocidib; -0.104 in the experiment with Tubastatin A; 0.018 in [1]; 0.03 in the experiment with defactinib; -0.002 in experiment [2]; 0.053 in the experiment with encorafenib. Further, the log2 fold change in experiment [3] is 0.085; with alisertib, -0.019; in [4] it was 0.005; with gefitinib, 0.001.
Take RAB27A (UniProt P51159): the log2 fold change in the experiment with alvocidib is 0.087; with Tubastatin A, -0.083; in [1] it was 0.047; in the experiment with defactinib, -0.001; in experiment [2], -0.131; in the experiment with encorafenib, 0.027. Further, the log2 fold change in experiment [3] was 0.016; with alisertib, -0.004; in [4], 0.041; with gefitinib, 0.068.
With RPS29 (UniProt P62273), the log2 fold change with alvocidib is 0.23; with Tubastatin A, -0.052; in experiment [1], -0.029; with defactinib, -0.027; in experiment [2], 0.081; with encorafenib, -0.062. Further, the log2 fold change was 0.151 in experiment [3], -0.278 with alisertib, 0.032 in experiment [4] and -0.138 with gefitinib.
Take RBMX (UniProt P38159): the log2 fold change in the experiment with alvocidib is -0.003; with Tubastatin A, -0.03; in experiment [1] it was -0.042; in the experiment with defactinib it was 0.023; in experiment [2], -0.022; with encorafenib, 0.021. The log2 fold change in experiment [3] was -0.068; with alisertib, 0.002; in [4] it was 0.013; in the experiment with gefitinib, 0.023.
Take RALGAPB (UniProt Q86X10): the log2 fold change was 0.02 in the experiment with alvocidib; -0.056 in the experiment with Tubastatin A; -0.069 in [1]; 0.026 with defactinib; 0.012 in experiment [2]; 0.044 with encorafenib. Also, the log2 fold change in experiment [3] is 0.015; with alisertib, 0; in experiment [4] it was 0.032; in the experiment with gefitinib, -0.007.
For the target RPS6KA1 (UniProt Q15418), the log2 fold change with alvocidib was 0.447 (active); in the experiment with Tubastatin A, -0.194; in experiment [1], 0.758 (active); with defactinib, 0.236; in [2] it was -0.007; with encorafenib it was -0.121. The log2 fold change in experiment [3] was -0.002; in the experiment with alisertib, 0.012; in [4], 0.165; in the experiment with gefitinib, -0.007.
With RDH10 (UniProt Q8IZV5), the log2 fold change was -0.013 with alvocidib; 0.015 with Tubastatin A; 0.069 in experiment [1]; 0.009 with defactinib; -0.013 in [2]; -0.001 in the experiment with encorafenib. Besides, the log2 fold change in experiment [3] is 0.346 (active); with alisertib, 0.037; in [4], 0.007; in the experiment with gefitinib, -0.004.
In the case of RELN (UniProt P78509), the log2 fold change was 0.026 with alvocidib; -0.051 in the experiment with Tubastatin A; -0.025 in experiment [1]; 0.055 with defactinib; -0.016 in experiment [2]; -0.009 with encorafenib. For the same target, the log2 fold change was -0.092 in experiment [3], -0.014 with alisertib, 0.141 in [4] and 0.089 with gefitinib.
Turning to RARS (UniProt P54136), the log2 fold change was 0.032 in the experiment with alvocidib; -0.1 with Tubastatin A; -0.006 in [1]; 0.024 in the experiment with defactinib; -0.035 in [2]; -0.001 with encorafenib. Also, the log2 fold change is 0.128 in experiment [3], 0.026 in the experiment with alisertib, -0.009 in experiment [4] and -0.023 with gefitinib.
As for RPL8 (UniProt P62917), the log2 fold change was 0.007 with alvocidib; 0.023 with Tubastatin A; 0.02 in experiment [1]; 0.038 with defactinib; 0.104 in experiment [2]; 0.022 with encorafenib. The log2 fold change in experiment [3] was -0.046; with alisertib it was 0.018; in experiment [4], -0.008; with gefitinib it was 0.011.
For the target SEC16A isoform 5 (UniProt O15027), the log2 fold change in the experiment with alvocidib is -0.005; in the experiment with Tubastatin A it was -0.09; in experiment [1], 0.011; with defactinib it was -0.014; in [2], -0.002; in the experiment with encorafenib, 0.011. Besides, the log2 fold change in experiment [3] is 0.01; with alisertib it was -0.001; in experiment [4], 0.013; with gefitinib, 0.014.
As to RANBP6 (UniProt O60518), the log2 fold change was -0.033 in the experiment with alvocidib; -0.07 with Tubastatin A; 0.008 in experiment [1]; 0.047 in the experiment with defactinib; 0.014 in [2]; -0.027 with encorafenib. Further, the log2 fold change is 0.057 in experiment [3], 0.063 with alisertib, 0.046 in experiment [4] and 0.008 with gefitinib.
As to RBBP8 isoform 2 (UniProt Q99708), the log2 fold change is 0.013 with alvocidib; 0.07 with Tubastatin A; 0.061 in experiment [1]; -0.023 with defactinib; 0.108 in experiment [2]; -0.039 in the experiment with encorafenib. The log2 fold change in [3] was -0.074; with alisertib, -0.008; in experiment [4], 0.009; in the experiment with gefitinib it was -0.014.
